PubChem BioAssay (Tox21)
Records with an inconclusive call do not appear. A call without a number means that no potency is given here. Calls of active or inactive are those of the source. Unless noted, calls follow the shape of the full dose curve.

test: qHTS assay to identify small molecule agonists of the NFkB signaling pathway - cell viability counter screen (AID 1159515); conditions: NFkB-bla ME-180 viability, CellTiter-Glo luminescence, 5 h; series mostly up to 61 µM; also: nearly all actives have a fitted effect of over 55% in size
Outline: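 NFkB-bla ME-180 cells, 2,000/well, plated overnight at 37 C; compound added for 5 hr at 37 C. Viability read in the same wells as the bla reporter, by CellTiter-Glo luminescence after 30 min at room temperature.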

Row | SMILES | Potency
1 | O=C(O)CCCOc1ccc(Cl)cc1Cl | inactive
2 | COc1ccc(C(=O)c2c(C)n(CCN3CCOCC3)c3ccccc23)cc1 | inactive
3 | O=C(N/N=C/c1ccc([N+](=O)[O-])o1)c1cc([N+](=O)[O-])cc([N+](=O)[O-])c1O | inactive
4 | Oc1cccc(Cl)c1 | inactive
5 | Cc1ccccc1 | inactive
6 | O=C(NC(=O)c1cc(F)c(F)cc1Cl)Nc1cc(F)ccc1N1CCC(C(=O)O)CC1 | inactive
7 | O=C(Cc1ccccc1)c1ccccc1 | inactive
8 | CCOP(=S)(S)OCC | inactive
9 | C[C@]12C=CC3=C4CCC(=O)C=C4CC[C@H]3[C@@H]1CC[C@@H]2O | inactive
10 | CCCC[N+](CCCC)(CCCC)CCCC | inactive
11 | CCCCC(CC)CO[N+](=O)[O-] (configuration not stated) | inactive
12 | O=C(O)c1cc(Cl)ccc1Cl | inactive
13 | Nc1ccccc1C(=O)OCCc1ccccc1 | inactive
14 | CCCSP(=S)(OCC)Oc1ccc(SC)cc1 (configuration not stated) | inactive
15 | CC(Oc1cccc(Cl)c1)C(=O)O (configuration not stated) | inactive
16 | Nc1c(Br)cc(Br)c2c1C(=O)c1ccccc1C2=O | inactive
17 | C=CC(=O)NC(C)(C)CC(C)=O | inactive
18 | CCCBr | inactive

test: qHTS assay to identify small molecule agonists of the endoplasmic reticulum stress response signaling pathway (AID 1159516; active = well fitted activation curve with a large enough effect in the signal ratio in the repeat runs, not every such curve was filed as active; the % refers to the signal ratio; also: potency is read from the fitted curve at half-maximal effect); conditions: ESRE-bla HeLa, ER stress beta-lactamase reporter, 5 h; series mostly up to 61 µM
Outline: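 CellSensor ESRE-bla HeLa cells, 1,500 per well, plated overnight, then exposed to compounds for 5 hr at 37 C. Beta-lactamase reporter read with LiveBLAzer B/G FRET substrate after 2 hr at room temperature, 405 nm excitation, 460 and 530 nm emission.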

Row | SMILES | Potency
19 | CC(C)(C)CC(C)(C)c1ccc(O)cc1 | inactive
20 | CNC(=O)Oc1cccc(N=CN(C)C)c1 | inactive
21 | c1ccc2sc(SNC3CCCCC3)nc2c1 | inactive
22 | O=C(N[C@H]1CN2CCC1CC2)c1ccc2c(c1)OCCO2 | inactive
23 | C=CCOC(=O)C(C)(C)OC(=O)c1cc(-n2c(=O)cc(C(F)(F)F)n(C)c2=O)ccc1Cl | inactive
24 | C=CCc1ccc(OC(=O)Cc2ccccc2)c(OC)c1 | inactive
25 | O=[N+]([O-])O[C@H]1CO[C@H]2[C@@H]1OC[C@H]2O[N+](=O)[O-] | inactive
26 | C[C@H]1[C@@H]2Cc3ccc(O)cc3[C@@]1(C)CCN2C | inactive
27 | Cc1cnc(C2=NC(C)(C(C)C)C(=O)N2)c(C(=O)O)c1 (configuration not stated) | inactive
28 | Cc1ncc(C[n+]2csc(CCO)c2C)c(N)n1 | inactive
29 | COc1cc(CC(C)N)c(OC)cc1Br (configuration not stated) | inactive
30 | C[Si](Cn1cncn1)(c1ccc(F)cc1)c1ccc(F)cc1 | inactive
31 | Cc1nc2ccccc2c(=O)n1-c1ccccc1Cl | inactive
32 | CN(C)C(=O)Nc1cccc(OC(=O)NC(C)(C)C)c1 | inactive
33 | CN(C)c1ccc(N=O)cc1 | inactive
34 | NP(N)(=O)NC(=O)c1ccc(F)cc1 | inactive
35 | OC[P+](CO)(CO)CO | 1.57 µM (active)
36 | C[C@@H]1C[C@@H]([C@H](O)CC2CC(=O)NC(=O)C2)C(=O)[C@@H](C)C1 | inactive
37 | COC1=CC(=O)O[C@@H](/C=C/c2ccc3c(c2)OCO3)C1 | inactive
38 | CCN(C(C)=O)c1cccc(-c2ccnc3c(C#N)cnn23)c1 | inactive

Row | SMILES | Potency
39 | CCOC(=O)c1cn2nc(OP(=S)(OCC)OCC)cc2nc1C | inactive
40 | O=C(O)CCCOc1ccc(Cl)cc1Cl | inactive
41 | COc1ccc(C(=O)c2c(C)n(CCN3CCOCC3)c3ccccc23)cc1 | inactive
42 | O=C(N/N=C/c1ccc([N+](=O)[O-])o1)c1cc([N+](=O)[O-])cc([N+](=O)[O-])c1O | inactive
43 | Oc1cccc(Cl)c1 | inactive
44 | Cc1ccccc1 | inactive
45 | O=C(NC(=O)c1cc(F)c(F)cc1Cl)Nc1cc(F)ccc1N1CCC(C(=O)O)CC1 | inactive
46 | O=C(Cc1ccccc1)c1ccccc1 | inactive
47 | CCOP(=S)(S)OCC | inactive
48 | C[C@]12C=CC3=C4CCC(=O)C=C4CC[C@H]3[C@@H]1CC[C@@H]2O | inactive
49 | CCCC[N+](CCCC)(CCCC)CCCC | inactive
50 | CCCCC(CC)CO[N+](=O)[O-] (configuration not stated) | inactive
51 | O=C(O)c1cc(Cl)ccc1Cl | inactive
52 | Nc1ccccc1C(=O)OCCc1ccccc1 | inactive
53 | CCCSP(=S)(OCC)Oc1ccc(SC)cc1 (configuration not stated) | inactive
54 | CC(Oc1cccc(Cl)c1)C(=O)O (configuration not stated) | inactive
55 | Nc1c(Br)cc(Br)c2c1C(=O)c1ccccc1C2=O | inactive
56 | C=CC(=O)NC(C)(C)CC(C)=O | inactive
57 | CCCBr | inactive

test: qHTS assay to identify small molecule agonists of the endoplasmic reticulum stress response signaling pathway - cell viability counter screen (AID 1159517); conditions: ESRE-bla HeLa viability, CellTiter-Glo luminescence, 5 h; series mostly up to 61 µM; also: nearly all actives have a fitted effect of over 50% in size; also: potency is read from the fitted curve at half-maximal effect
Outline: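 ESRE-bla HeLa cells, 1,500 per well, seeded overnight then treated with compounds for 5 hr at 37 C. After the beta-lactamase read, viability in the same wells is measured by CellTiter-Glo luminescence after 30 min at room temperature.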

Row | SMILES | Potency
58 | CC(C)(C)CC(C)(C)c1ccc(O)cc1 | 21.9 µM (active)
59 | c1ccc2sc(SNC3CCCCC3)nc2c1 | inactive
60 | O=C(N[C@H]1CN2CCC1CC2)c1ccc2c(c1)OCCO2 | inactive
61 | C=CCc1ccc(OC(=O)Cc2ccccc2)c(OC)c1 | inactive
62 | Cc1cnc(C2=NC(C)(C(C)C)C(=O)N2)c(C(=O)O)c1 (configuration not stated) | inactive
63 | Cc1ncc(C[n+]2csc(CCO)c2C)c(N)n1 | inactive
64 | COc1cc(CC(C)N)c(OC)cc1Br (configuration not stated) | inactive
65 | Cc1nc2ccccc2c(=O)n1-c1ccccc1Cl | inactive
66 | CN(C)c1ccc(N=O)cc1 | 43.6 µM (active)
67 | OC[P+](CO)(CO)CO | inactive
68 | C[C@@H]1C[C@@H]([C@H](O)CC2CC(=O)NC(=O)C2)C(=O)[C@@H](C)C1 | inactive
69 | COC1=CC(=O)O[C@@H](/C=C/c2ccc3c(c2)OCO3)C1 | inactive
70 | CCOC(=O)c1cn2nc(OP(=S)(OCC)OCC)cc2nc1C | inactive
71 | O=C(O)CCCOc1ccc(Cl)cc1Cl | inactive
72 | COc1ccc(C(=O)c2c(C)n(CCN3CCOCC3)c3ccccc23)cc1 | inactive
73 | O=C(N/N=C/c1ccc([N+](=O)[O-])o1)c1cc([N+](=O)[O-])cc([N+](=O)[O-])c1O | inactive
74 | O=C(NC(=O)c1cc(F)c(F)cc1Cl)Nc1cc(F)ccc1N1CCC(C(=O)O)CC1 | inactive
75 | CCOP(=S)(S)OCC | inactive
76 | C[C@]12C=CC3=C4CCC(=O)C=C4CC[C@H]3[C@@H]1CC[C@@H]2O | inactive
77 | CCCC[N+](CCCC)(CCCC)CCCC | inactive
78 | CCCCC(CC)CO[N+](=O)[O-] (configuration not stated) | inactive
79 | Nc1ccccc1C(=O)OCCc1ccccc1 | inactive
80 | CCCSP(=S)(OCC)Oc1ccc(SC)cc1 (configuration not stated) | inactive
81 | CC(Oc1cccc(Cl)c1)C(=O)O (configuration not stated) | inactive
82 | CCCBr | inactive
